The values below come from PubChem BioAssay (NCI).

Common to all, as to experiment: NCI-60 one-dose screen, 48 h (100 = growth as untreated, 0 = no growth, -100 = all killed)
The subject of experiment [1] is HCT-15 colon. To be noted: 10 µM unless noted.
The subject of experiment [2] is HT29 colon. Conditions: 10 µM unless noted.
The test system of experiment [3] is SNB-75 CNS. To be noted: 10 µM unless noted.
Experiment [4] concerns SNB-19 CNS. Conditions: 10 µM unless noted.
In experiment [5] the test system is U251 CNS. Conditions: 10 µM unless noted.
Experiment [6] concerns PC-3 prostate. To be noted: 10 µM unless noted.
Experiment [7] has as its system SK-MEL-5 melanoma. To be noted: 10 µM unless noted.
The test system of experiment [8] is UACC-62 melanoma. Conditions: 10 µM unless noted.
The test system of experiment [9] is LOX IMVI melanoma. Conditions: 10 µM.
For experiment [10], the system named is SK-MEL-28 melanoma. Conditions: 10 µM unless noted.
Experiment [11] concerns SK-MEL-2 melanoma. To be noted: 10 µM unless noted.
The subject of experiment [12] is SN12C renal. Conditions: 10 µM unless noted.
Experiment [13] has as its system UO-31 renal. To be noted: 10 µM unless noted.
Experiment [14] has as its system TK-10 renal. To be noted: 10 µM unless noted.
Experiment [15] concerns ACHN renal. Conditions: 10 µM unless noted.
Experiment [16] deals with CAKI-1 renal. To be noted: 10 µM unless noted.
Experiment [17] concerns A498 renal. To be noted: 10 µM unless noted.
Experiment [18] has as its system CCRF-CEM leukemia. To be noted: 10 µM unless noted.
Experiment [19] concerns MOLT-4 leukemia. To be noted: 10 µM unless noted.
The subject of experiment [20] is EKVX NSCLC. To be noted: 10 µM unless noted.

About 83,000 compounds went through this panel and 20% of them were active in at least one assay; those are over-represented in the sample as a whole.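 Cells were grown in 96-well plates and exposed to the test compound at a single concentration for 48 hours; results are reported as percent growth, with values below 10 considered active.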 A number with no mark means an inactive call. Activity calls are given as the source filed them.

On to `CCCC(=O)c1cccs1`, for which the growth in experiment [1] is 100%; in [2], 98%; in experiment [3], 88.5%; in [4], 101%; in experiment [5] it was 110%; in experiment [6] it was 89.2%. In addition, the growth in [7] is 105%; in [8], 95.1%; in experiment [9] it was 95.9%; in experiment [10], 107%; in experiment [11], 115%; in experiment [12] it was 95.6%. Further, the growth in experiment [13] is 98%; in experiment [14], 101%; in experiment [15], 103%; in experiment [16] it was 99.7%; in [17], 61%; in experiment [18] it was 102%. The growth in [19] was 100%.

For the compound `COC1=C(OC)C(=O)C(SC/C=C(\C)CCCC(C)CCCC(C)CCCC(C)C)=CC1=O` (centres undefined), the growth is 17.2% in experiment [1]; 56.2% in experiment [2]; 27.8% in [3]; 24.6% in [4]; 15.4% in [5]; 10.8% in experiment [6]. Further, the growth in experiment [7] was -67.3% (active); in experiment [8], 26.7%; in [9] it was 17.2%; in experiment [10], 40.8%; in experiment [11], -11.3% (active); in experiment [20], 27.6%. For the same compound, the growth in experiment [13] was -3.97% (active); in experiment [14], 56%; in experiment [15], 20.6%; in experiment [16], 102%; in experiment [17], 16.8%; in [19] it was 10.4%.

For the compound `CC(=O)NC(CCc1ccc(Cl)c(Cl)c1)c1cccc(O)c(=O)c1` (centres undefined), the growth in experiment [1] was 29.9%; in experiment [2], 27.6%; in experiment [3], 18.7%; in [4], 23.7%; in [5], 13.7%; in experiment [6], 38.9%. Besides, the growth was -31.8% (active) in experiment [7]; -57.7% (active) in [8]; -2.69% (active) in experiment [9]; 19.5% in [10]; 17.8% in [11]; 12.4% in experiment [12]. Besides, the growth is -20.9% (active) in experiment [13]; 25.8% in experiment [14]; 17.5% in [15]; -0.0278% (active) in experiment [16]; 36% in experiment [17]; 4.93% (active) in experiment [18]. In [19], the growth was 4.68% (active).

For the compound `O=C1NC(=O)C(c2ccccc2)O1` (centres undefined), the growth in experiment [1] is 107%; in experiment [2], 105%; in [3], 93.2%; in experiment [4], 109%; in experiment [5] it was 101%; in experiment [6] it was 102%. The growth was 104% in experiment [7]; 105% in experiment [8]; 97.4% in experiment [9]; 109% in experiment [10]; 90.1% in experiment [11]; 103% in experiment [12]. For the same compound, the growth was 87.6% in experiment [13]; 101% in experiment [14]; 99.2% in experiment [15]; 98% in [16]; 102% in experiment [17]; 101% in [18]. The growth in experiment [19] was 98.3%.

In the case of `CCc1ccccc1C(=O)N(CC)CC`, the growth in experiment [1] is 103%; in experiment [2], 106%; in experiment [3], 90.6%; in experiment [4], 105%; in experiment [5] it was 103%; in experiment [6] it was 102%. Besides, the growth was 104% in experiment [7]; 99.5% in experiment [8]; 99.2% in experiment [9]; 102% in experiment [10]; 123% in experiment [11]; 96.6% in experiment [20]. Further, the growth in experiment [13] was 91.1%; in [14], 106%; in [15] it was 104%; in experiment [17] it was 86.1%; in experiment [18], 97.5%; in [19], 96.4%.

Regarding `CCNc1ccc2ccccc2c1N=Nc1ccc(N=Nc2ccccc2)cc1`, the growth is 104% in [1]; 112% in experiment [2]; 100% in experiment [3]; 112% in [4]; 109% in experiment [5]; 87.1% in [6]. The growth was 87.5% in experiment [7]; 72.6% in experiment [8]; 93.1% in experiment [9]; 120% in experiment [10]; 64.6% in experiment [11]; 98.5% in experiment [20]. Besides, the growth was 71.1% in experiment [13]; 128% in experiment [14]; 95.2% in experiment [15]; 107% in experiment [16]; 137% in experiment [17]; 95.8% in experiment [18]. Further, in experiment [19], the growth is 82.2%.

`CC(C)(C)[Si](C)(C)OCC1OC(n2cnc3c(N)ncnc32)CC1OS(C)(=O)=O` (centres undefined): the growth is 115% in experiment [1]; 108% in experiment [2]; 97.4% in experiment [3]; 108% in experiment [4]; 91.7% in experiment [5]; 103% in [6]. Also, the growth was 98.5% in experiment [7]; 90.4% in experiment [8]; 95.4% in experiment [9]; 105% in experiment [10]; 105% in experiment [11]; 105% in experiment [20]. Further, the growth is 86.8% in [13]; 99.7% in [14]; 96.2% in [16]; 67.6% in experiment [17]; 101% in experiment [18]; 105% in [19].

With `COC1OC(C(COC(C)=O)OC(C)=O)C(OC(C)=O)C(OC(C)=O)C1OC(C)=O` (centres undefined), the growth in experiment [1] is 92.5%; in [2] it was 105%; in [3], 97.6%; in experiment [4] it was 99.4%; in experiment [5], 101%; in [6] it was 107%. The growth in experiment [7] was 106%; in experiment [8] it was 110%; in experiment [9] it was 103%; in [10], 105%; in [11], 113%; in experiment [12], 107%. Besides, the growth is 83.8% in experiment [13]; 107% in experiment [14]; 95.3% in [15]; 96.2% in [16]; 125% in experiment [17]; 104% in [18]. In addition, the growth in experiment [19] is 93.5%.
